# Bioassay records: PubChem, National Center for Advancing Translational Sciences (NCATS)
# Most compounds without a hit are left out; they make up all but 19% or so of the library.
# HT1080 IDH1KD tx: qHTS for induction of synthetic lethality in tumor cells producing 2HG: qHTS for the HT-1080-IDH1KD cell line | HT-1080 IDH1 knockdown viability, ATP luminescence, 48 h | Potency, µM (highest dose often 46.1 µM), without a hit: at the top dose activity, negative = toxicity, usual class: cytotoxic | 360,000 compounds, 2% hits;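 further: potency means the concentration at half of the fitted maximal effect; 0% = DMSO wells and -100% = cell-free medium wells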
#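 In this qHTS, HT-1080 cells depleted of IDH1 are exposed for 48 h at 37 °C to compound titrations. Toxicity is scored from CellTiter-Glo luminescence, with DMSO as full viability and medium alone as none.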
# HT1080NT lethal: qHTS for induction of synthetic lethality in tumor cells producing 2HG: qHTS for the HT-1080-NT fibrosarcoma cell line; HT-1080-NT fibrosarcoma viability, CellTiter-Glo ATP luminescence, 48 h; 360,000 compounds, 1.6% hits; Potency, µM (series often up to 46.1 µM), for the others: top-dose activity, negative = less viability, hits mostly cytotoxic;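 further: NT is the 2HG producing partner of a matched IDH1 knockdown line; potency means the concentration at half of the fitted maximal effect; 0% = DMSO-treated cells and -100% = media-only wells without cells; nearly all actives have a fitted effect of over 55% in size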
#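 Compounds were tested in concentration-response format on HT-1080-NT cells for 48 hours at 37 degrees C. Cell viability came from CellTiter-Glo luminescence; curves were classified by r2, response magnitude and activity.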
# IL-1B inflam inh: qHTS for Inhibitors of Inflammasome Signaling: IL-1-beta AlphaLISA Primary Screen. THP-1 LPS/ATP IL-1B secretion, AlphaLISA, 16 h; stronger effect = lower value. activity change, % at 57.5 µM. 360,000 compounds, 4.7% hits. AID 743279, 2014; in the data active means activity change below about -50%; inconclusive means mostly about -30% to -49%
#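 Secreted IL-1B measured by AlphaLISA bead assay after 16 h compound exposure of THP-1 cells; compounds (final up to 57.5 uM) added 1 h before LPS (250 ng/mL) and ATP (1.25 mM) stimulation; lower signal means less secretion.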
# DT40 TDP1 CPT: qHTS for Inhibitors of human tyrosyl-DNA phosphodiesterase 1 (TDP1): qHTS in cells in presence of CPT; chicken DT40 Tdp1-/-;hTDP1 cells + 20 nM CPT, ATP luminescence, 48 h; Potency, µM (series often up to 46.2 µM), for inactives: at the top dose activity change, negative = growth inhibition, usual class: inhibitors; 420,000 compounds, 12% hits; further: potency means the concentration at half of the fitted maximal effect; nearly all actives have a fitted effect of over 55% in size
#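 Chicken DT40 Tdp1-/- cells complemented with human TDP1, 400 cells/well, exposed to compounds plus 20 nM camptothecin for at least 48 h at 37 C; viability read as ATP content by CellTiter-Glo luminescence.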
# TDP1 cell noCPT: qHTS for Inhibitors of human tyrosyl-DNA phosphodiesterase 1 (TDP1): qHTS in cells in absence of CPT | DT40 Tdp1-/- hTDP1 cells, no CPT, ATP luminescence, 48 h | Potency, µM (doses to about 46.2 µM), without a hit: at the highest dose activity change, negative = growth inhibition, hits mostly inhibitors | 420,000 compounds, 15% hits | AID 686978, 2013; further: potency means the concentration at half of the fitted maximal effect; nearly all actives have a fitted effect of over 55% in size
#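 Seeded 400 DT40-hTDP1 cells/well (vehicle DMSO, no 20 nM CPT); pinned compounds; ≥48 hr at 37 °C; CellTiter-Glo luminescence as viability measure.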
# Starred values were filed as active, the others as inactive; ? = inconclusive; / = not tested or not shown; [ ] = another dose, or the depositor's remark. Unless noted, the call rests on the fitted dose curve; in most records, active means well fitted curve in the direction sought with a large enough effect; inconclusive means small, poorly fitted or top-dose-only effect, or another doubt; inactive means no such curve, though single readings can be large; an effect the other way counts as inactive or inconclusive. Unless noted, on the % scale 0 is the no-effect control and ±100 the full control effect.
SMILES,HT1080 IDH1KD tx,HT1080NT lethal,IL-1B inflam inh,DT40 TDP1 CPT,TDP1 cell noCPT
O=c1c2[nH]c3ccccc3c2nc(SCc2cccc(F)c2)n1-c1ccccc1,/,/,/,?,23µM*
Cc1cc(C)c(C)c(S(=O)(=O)N2CCNC(=O)C2)c1C,-3%,11%,-8,9%,2%
CC(C)C(NC(=O)CNC(=O)OC(C)(C)C)C(=O)NCc1ccccc1 (centres undefined),13%,6%,?,-10%,-3%
Cc1ccc(S(=O)(=O)N2CCCCC2)cc1NC(=O)c1cnccn1,1%,-2%,-10,-2%,-21%
O=C(/C(=C/c1ccc(Cl)cc1)c1nc2ccccc2[nH]1)c1cccs1,16µM*,16µM*,-112*,2.9µM*,4.1µM*
CCCN(CCC)S(=O)(=O)c1ccc(C(=O)N2CCC(=O)c3ccccc32)cc1,-3%,-4%,19,?,23µM*
c1ccc(Cn2c(-c3ccccc3)nc3nc4ccccc4nc32)cc1,0%,10%,-2,21µM*,23µM*
CCN(Cc1ccncc1)Cc1cn(C)nc1-c1ccc(Oc2ccccc2)cc1,-3%,0%,14,-23%,-28%
CCOC(=O)c1ccc(NC(=O)C2C3CCCCC32)cc1 (centres undefined),-28%,-13%,-64*,-25%,?
Cc1ccc(CN2CCN(/N=C/c3cc(Br)cc(Br)c3O)CC2)cc1,0%,3%,-12,?,21µM*
NC(=O)c1cc(NC(=O)CCCc2nc3ccccc3s2)cc(C(N)=O)c1,0%,6%,47,-1%,2%
CCOc1ccc(/C=C/C(=O)c2ccc(-c3ccccc3)cc2)cc1,-2%,-3%,-9,?,?
NNC(=O)COc1ccc(C(F)(F)F)cc1,8%,0%,-2,3%,-15%
CC(C)CC(N)c1csc(Nc2ccc(C(=O)NCCCO)cn2)n1 (centres undefined),2%,0%,-13,?,?
Cc1ccc(NC(=O)CCNC(=O)c2ccc(Cl)cc2)cc1C,6%,4%,?,5%,8%
Cc1ccc(S(=O)(=O)N2CCN=C2SCc2ccccc2)cc1,0%,0%,-1,-13%,12%
Cc1coc2cc3oc(=O)c(CCC(=O)N[C@@H](CCCNC(N)=O)C(=O)O)c(C)c3cc12,-2%,13%,14,-3%,5%
COc1ccc(OC)c(NC(=O)CCc2c(C)nn(-c3ccc(N4CCCC4)nn3)c2C)c1,/,/,/,21µM*,15µM*
CCOc1ccc(CCN2C(=O)C(=O)N([C@@H](Cc3ccccc3)CN3CCC[C@@H]3CN3C(=O)C(=O)NC[C@@H]3Cc3ccc(O)cc3)C[C@@H]2Cc2ccccc2)cc1,25%,13%,3,-5%,11%
O=C(Nc1ccccc1)C1=C(c2ccccc2)S(=O)(=O)CCS1(=O)=O,3.3µM*,23µM*,-95*,0.058µM*,0.026µM*
CN(Cc1ccccc1)C(=O)c1nc[nH]c1C(=O)N(C)Cc1ccccc1,7%,15%,11,-2%,-18%
CCOC(=O)c1c(CN2CCCCC2)n(C)c2cc(Br)c(OC)cc12,-1%,17%,-2,?,11µM*
O=C(c1cc(-c2cccs2)nc2ccccc12)N1CCN(c2ccccc2O)CC1,-22%,-9%,-67*,?,?
CNc1nc(-c2ccc3c(c2)CCN3C(=O)c2cccc(F)c2)cs1,?,?,?,23µM*,21µM*
CSc1cccc(Nc2ccc(S(=O)(=O)N3CCOCC3)cc2[N+](=O)[O-])c1,-18%,-8%,-29,-15%,?
SMILES,HT1080 IDH1KD tx,HT1080NT lethal,IL-1B inflam inh,DT40 TDP1 CPT,TDP1 cell noCPT
Cc1ccc(-n2nnc(-c3nsc(NC(=O)c4ccccc4C)n3)c2C)cc1Cl,/,/,/,5.2µM*,6.5µM*
Cc1ccc(CS(=O)(=O)c2ccccc2-c2nnc(-c3ccc(Cl)cc3)o2)cc1,-19%,-15%,21,?,18µM*
O=C(NCCN1CCCC1)c1ccc2c(c1)N(Cc1ccc(F)cc1)C(=O)c1ccccc1S2=O (centres undefined),-9%,-13%,-24,?,?
O=C(Nc1ccon1)c1sc2cc(Cl)ccc2c1Cl,?,?,0,0%,1%
COc1ccc(NC(=O)CN(C)C(=O)c2cccc(S(=O)(=O)N3CC4(C)CC3CC(C)(C)C4)c2)cc1 (centres undefined),-10%,-16%,-72*,?,?
C[C@@H]1CCCCO[C@H](CN(C)C(=O)Nc2cccc3ccccc23)[C@@H](C)CN([C@H](C)CO)C(=O)c2cc(N(C)C)ccc2O1,2%,-1%,6,15µM*,9.2µM*
COc1ccc(-n2ncc(C(=O)N3CCN(c4ccc(F)cc4)CC3)c2C)cc1,-5%,-10%,/,-29%,?
CCCNC(=O)C1(C)CCCN(Cc2ccccc2Cl)C1 (centres undefined),3%,12%,2,?,?
CCOC(=O)C1CCCN(C(=O)Cn2ncc3c([nH]c4ccc(C)cc43)c2=O)C1 (centres undefined),-5%,-7%,-15,?,?
COc1ccc(S(=O)(=O)N2CCN(Cc3ccc(Cl)cc3)CC2)cc1,-4%,0%,-65*,?,?
Cc1cc(NCCOCCO)n2ncc(-c3ccc(Cl)cc3)c2n1,?,?,-4,2%,-25%
CCOC(=O)c1cc2c(=O)c3cc(C)ccc3oc2nc1C,12%,29%,-2,?,15µM*
Cc1ccc(CNC(=O)CCCCn2c(=O)c3ccccc3n(Cc3ccc(C)cc3)c2=O)cc1,/,/,/,-21%,-17%
Cc1c(C(=O)Nc2ccc(F)cc2)c2ccccn2c1CCc1ccncc1,-4%,-20%,-52*,?,?
CCN1CCN(CCNC(=O)c2ccc3c(c2)N(Cc2cccc(Cl)c2)C(=O)c2ccccc2S3=O)CC1 (centres undefined),?,-20%,-55*,-17%,-3%
CC1CCN(C(=O)CN2C(=O)NC(C)(c3ccc4ccccc4c3)C2=O)CC1 (centres undefined),-1%,4%,4,18µM*,16µM*
COc1cc(-c2nc(CN3CCCCC3CCNC(C)=O)c(C)o2)ccc1F (centres undefined),3%,1%,-10,8%,12%
CC(C)Cn1cc(NC(=O)N2CCN(c3cccc(Cl)c3)CC2)c2ccccc2c1=O,/,/,/,7.3µM*,?
CC1(C)Cc2ccccc2C2=NNC(=O)C2=N1,7.3µM*,23µM*,-100*,16µM*,10µM*
Cn1c(N)c(C(=O)CSc2ccc3c(c2)OCCO3)c(=O)n(C)c1=O,-1%,-3%,1,18µM*,18µM*
